The structures appear in SMILES notation. Records with an inconclusive call do not appear. Activity calls are given as the source filed them. The calls were made as follows, unless noted: active = hit-call score of the fitted dose curve at least 0.9, where 1 is the maximum; inconclusive = response in the unintended direction; inactive = score below 0.9.

The nature of test [1]: BSK_3C_VCAM1: BioMAP Diversity Plus: 3C Assay for Vascular cell adhesion molecule 1 (VCAM1) Biomarker Activity (AID 2282999; active = hit-call score of the fitted dose curve at least 0.9, where 1 is the maximum; inactive = score below 0.9). As to conditions: BioMAP 3C HUVEC, VCAM1 ELISA, cytokine-stimulated; actives raise or lower the signal. In outline:
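Human umbilical vein endothelial cells (3C system), biomarker read by ELISA 24 h after dosing; bidirectional fit against DMSO baseline. Cytotoxicity tracked by SRB total-protein staining in parallel cultures at biomarker time.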
For orientation: An ELISA detects its analyte on a solid surface through an enzyme-linked reagent.

Test [2] can be described thus: BSK_4H_Eotaxin3: BioMAP Diversity Plus: 4H Assay for Eotaxin 3 Biomarker Activity (AID 2283000; active = hit-call score of the fitted dose curve at least 0.9, where 1 is the maximum; inactive = score below 0.9;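 also: CCL26 protein level quantified by ELISA in parallel with SRB cytotoxicity check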). The following applies: primary human endothelial cells (HUVEC); actives raise or lower the signal. The method, boiled down:
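ELISA quantitation of CCL26 (Eotaxin-3) protein from chemically dosed human vascular endothelial cells at 24 h; increases and decreases both scored relative to DMSO-treated baseline.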

Test [3] addresses human Peroxisome Proliferator-activated Receptor alpha (PPARa), PPARA (gene 5465) (UniProt Q07869). The test can be described thus: ATG_PPARa_TRANS: Attagene TRANS-FACTORIAL HepG2 Assay for human Peroxisome Proliferator-activated Receptor alpha (PPARa) (AID 2283001). In outline:
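HepG2 cells transiently transfected with multiplexed GAL4-UAS reporters driven by exogenous chimeric NR-Gal4 proteins; reporter mRNA measured after 24 h dosing. Read-out by RT-PCR, 6-FAM labelling, HpaI digestion and capillary electrophoresis; gain of signal versus DMSO.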

Test [4] has as its target human Peroxisome Proliferator-activated Receptor delta (PPARd), PPARD (gene 5467) (UniProt Q03181). The test can be described thus: ATG_PPARd_TRANS: Attagene TRANS-FACTORIAL HepG2 Assay for human Peroxisome Proliferator-activated Receptor delta (PPARd) (AID 2283002). In outline: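 Fluorescence from capillary electrophoresis of labelled RT-PCR reporter fragments gives the signal; DMSO sets baseline. Cells: HepG2 transiently carrying GAL4-UAS reporter units plus chimeric nuclear receptor-Gal4 proteins, exposed to chemicals for 24 h.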

Read-out in test [5]: Intercellular Adhesion Molecule 1 (ICAM1), ICAM1 (gene 3383)
Briefly: BSK_3C_ICAM1: BioMAP Diversity Plus: 3C Assay for Intercellular Adhesion Molecule 1 (ICAM1) Biomarker Activity (AID 2283003; active = hit-call score of the fitted dose curve at least 0.9, where 1 is the maximum; inactive = score below 0.9). The following applies: primary human endothelial cells (HUVEC); actives raise or lower the signal. In outline: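 ICAM-1 levels measured by ELISA after HUVEC cultures in the 3C system had been dosed for 24 h. Gain or loss of signal relative to DMSO was fitted in both directions.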

Test [6] is described as follows: BSK_3C_Proliferation: Cell Proliferation Assessment in the BioMAP Diversity Plus: 3C Assay (AID 2283006; active = hit-call score of the fitted dose curve at least 0.9, where 1 is the maximum; inactive = score below 0.9;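 as to AC50: potency may reflect either rise or fall in cell number versus DMSO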). As to conditions: primary human endothelial cells (HUVEC). The method, boiled down:
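Read-out is total protein by SRB absorbance at 560 nm, taken as a proxy for relative cell number. Primary human umbilical vein endothelium cultured below confluence was dosed for 48 h, TCA-fixed and SRB-stained; curves were fitted bidirectionally versus DMSO.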

Test [7] has as its target Peroxisome proliferator-activated receptor gamma (Homo sapiens) (UniProt P37231). The test can be described thus: ATG_PPARg_TRANS: Attagene TRANS-FACTORIAL HepG2 Assay for human Peroxisome Proliferator-activated Receptor-gamma (PPARg) (AID 2283007). In outline: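 Liver-derived HepG2 cells expressing an exogenous NR-Gal4 chimera alongside GAL4-UAS reporter genes; 24 h exposure. Fluorescence of reporter RT-PCR products, separated by capillary electrophoresis, gives mRNA induction relative to DMSO.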

Test [8] deals with human RAR-related Orphan Receptor beta (RORb), RORB (gene 6096) (UniProt Q92753). The test can be described thus: ATG_RORb_TRANS: Attagene TRANS-FACTORIAL HepG2 Assay for human RAR-related Orphan Receptor beta (RORb) (AID 2283010). The method, boiled down: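 Readout is reporter-gene mRNA induction, detected as fluorescence after RT-PCR and capillary electrophoresis, fitted for gain of signal against DMSO controls. Transiently transfected HepG2 liver cells carrying GAL4-UAS reporter constructs were treated for 24 hours.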

For test [9], the target named is human RAR-related Orphan Receptor gamma (RORg), RORC (gene 6097) (UniProt P51449). Briefly: ATG_RORg_TRANS: Attagene TRANS-FACTORIAL HepG2 Assay for human RAR-related Orphan Receptor gamma (RORg) (AID 2283011). The method, boiled down:
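Chimeric RORg-Gal4 transactivation in transfected HepG2; 24 h exposure; RT-PCR/capillary electrophoresis readout of reporter mRNA, DMSO baseline.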

The target of test [10] is Retinoic acid receptor RXR-alpha (Homo sapiens) (UniProt P19793). The test can be described thus: ATG_RXRa_TRANS: Attagene TRANS-FACTORIAL HepG2 Assay for human Retinoid X Receptor alpha (RXRa) (AID 2283012). The method, boiled down: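 Transient transfection of human HepG2 with multiple GAL4-UAS reporter constructs; 24 h compound exposure; total RNA isolated, reverse-transcribed, PCR-amplified, 6-FAM labelled, HpaI-cut, resolved by capillary electrophoresis. Positive-direction fit versus DMSO.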

Read-out in test [11]: E-selectin (Homo sapiens) (UniProt P16581)
Briefly: BSK_3C_Eselectin: BioMAP Diversity Plus: 3C Assay for Eselectin Biomarker Activity (AID 2283015; active = hit-call score of the fitted dose curve at least 0.9, where 1 is the maximum; inactive = score below 0.9;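 as to outcome: cell surface E-selectin protein quantified by ELISA 24 h after dosing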). The following applies: primary human endothelial cells (HUVEC); actives raise or lower the signal. The method, boiled down:
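Endpoint derived by bidirectional fitting against DMSO vehicle; signal is ELISA-detected E-selectin from primary HUVEC at 24 h post-dosing, with parallel SRB staining (0.1% SRB, 560 nm) flagging cytotoxicity.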

Read-out in test [12]: Interleukin-1 alpha (IL1a), IL1A (gene 3552)
The test can be described thus: BSK_BE3C_IL1a: BioMAP Diversity Plus: BE3C Assay for Interleukin-1 alpha (IL1a) Biomarker Activity (AID 2283016; active = hit-call score of the fitted dose curve at least 0.9, where 1 is the maximum; inactive = score below 0.9). As to conditions: primary human bronchial epithelial cells; actives raise or lower the signal. The method, boiled down: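 BE3C primary human bronchial epithelium; cpd 24 h; IL-1a by ELISA; bidirectional fit vs DMSO; parallel SRB (0.1% SRB, 10% TCA fix, 560 nm) for cytotoxicity.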

Read-out in test [13]: Monocyte Chemoattractant Protein-1 (MCP1), CCL2 (gene 6347)
The test can be described thus: BSK_3C_MCP1: BioMAP Diversity Plus: 3C Assay for Monocyte Chemoattractant Protein-1 (MCP1) Biomarker Activity (AID 2283017; active = hit-call score of the fitted dose curve at least 0.9, where 1 is the maximum; inactive = score below 0.9). The following applies: primary human endothelial cells (HUVEC); actives raise or lower the signal. The method, boiled down:
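Using human vascular primary endothelium, researchers measured MCP-1 by ELISA 24 h after treatment, with DMSO serving as negative control for bidirectional fitting.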

Read-out in test [14]: Monocyte Chemoattractant Protein-1 (MCP1), CCL2 (gene 6347)
The test can be described thus: BSK_4H_MCP1: BioMAP Diversity Plus: 4H Assay for Monocyte Chemoattractant Protein-1 (MCP1) Biomarker Activity (AID 2283018; active = hit-call score of the fitted dose curve at least 0.9, where 1 is the maximum; inactive = score below 0.9). The following applies: primary human endothelial cells (HUVEC); actives raise or lower the signal. The method, boiled down: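 ELISA read-out of MCP-1 from human vascular endothelial primary cells taken at 24 hours after compound exposure. Activity was fitted in both directions relative to DMSO, which served as negative control.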

Test [15] concerns the target Nuclear receptor subfamily 1 group I member 2 (Homo sapiens) (UniProt O75469). Briefly: ATG_PXR_TRANS: Attagene TRANS-FACTORIAL HepG2 Assay for human Pregnane X Receptor (PXR) (AID 2283008). The method, boiled down: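 Read-out is fluorescence of labelled reporter cDNA fragments separated by capillary electrophoresis after RT-PCR and HpaI digestion. Source: HepG2 cells carrying PXR-GAL4/UAS reporter constructs, treated 24 h; activity fitted upward relative to DMSO.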

The target of test [16] is human Retinoic Acid Receptor gamma (RARg), RARG (gene 5916) (UniProt P13631). Briefly: ATG_RARg_TRANS: Attagene TRANS-FACTORIAL HepG2 Assay for human Retinoic Acid Receptor gamma (RARg) (AID 2283009). In outline:
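Transient transfection of HepG2 with multi-reporter constructs, then 24 h chemical treatment. Total RNA isolated, reverse-transcribed, PCR-amplified, fluorescently labelled and resolved by capillary electrophoresis; activity scored as mRNA induction versus DMSO.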

The target of test [17] is human Thyroid Receptor alpha (THRa1), THRA (gene 7067) (UniProt P10827). Briefly: ATG_THRa1_TRANS: Attagene TRANS-FACTORIAL HepG2 Assay for human Thyroid Receptor alpha (THRa1) (AID 2283014). The method, boiled down: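 Measured here is mRNA from a GAL4-UAS reporter in transfected HepG2 cells carrying a Gal4-fused receptor, 24 h post-dose. DMSO served as negative control and baseline.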

Test [18] has as its target Retinoic acid receptor alpha (Homo sapiens) (UniProt P10276). Briefly: ATG_RARa_TRANS: Attagene TRANS-FACTORIAL HepG2 Assay for human Retinoic Acid Receptor alpha (RARa) (AID 2283005). In outline: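 HepG2 transiently transfected with multiplex GAL4-UAS reporter units including a human RARa–GAL4 chimera; 24 h compound exposure. Reporter mRNA quantified by RT-PCR, 6-FAM labeling and capillary electrophoresis; gain of signal versus DMSO.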

Test [19] has as its target human Retinoid X Receptor beta (RXRb), RXRB (gene 6257) (UniProt P28702). Briefly: ATG_RXRb_TRANS: Attagene TRANS-FACTORIAL HepG2 Assay for human Retinoid X Receptor beta (RXRb) (AID 2283013). The method, boiled down: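 Transfect HepG2 with GAL4-UAS multi-reporter constructs (chimeric NR-Gal4, TRANS format); dose compound 24 h; isolate RNA, RT-PCR, FAM primer extension, HpaI digest; quantify by capillary electrophoresis; positive direction vs DMSO.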

The target in test [20] is human Retinoic Acid Receptor beta (RARb), RARB (gene 5915) (UniProt P10826). Briefly: ATG_RARb_TRANS: Attagene TRANS-FACTORIAL HepG2 Assay for human Retinoic Acid Receptor beta (AID 2283004). In outline: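 Fluorescent capillary-electrophoresis detection of GAL4-UAS reporter mRNA defines the endpoint, with induction over DMSO-treated wells scored as activity. Transiently transfected human hepatoma HepG2 cells expressing exogenous NR–Gal4 proteins are exposed to test chemicals for 24 h.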

Chain of human Thyroid Receptor alpha (THRa1), THRA (gene 7067) (P10827 whole entry, looked up, the tested form may be a part): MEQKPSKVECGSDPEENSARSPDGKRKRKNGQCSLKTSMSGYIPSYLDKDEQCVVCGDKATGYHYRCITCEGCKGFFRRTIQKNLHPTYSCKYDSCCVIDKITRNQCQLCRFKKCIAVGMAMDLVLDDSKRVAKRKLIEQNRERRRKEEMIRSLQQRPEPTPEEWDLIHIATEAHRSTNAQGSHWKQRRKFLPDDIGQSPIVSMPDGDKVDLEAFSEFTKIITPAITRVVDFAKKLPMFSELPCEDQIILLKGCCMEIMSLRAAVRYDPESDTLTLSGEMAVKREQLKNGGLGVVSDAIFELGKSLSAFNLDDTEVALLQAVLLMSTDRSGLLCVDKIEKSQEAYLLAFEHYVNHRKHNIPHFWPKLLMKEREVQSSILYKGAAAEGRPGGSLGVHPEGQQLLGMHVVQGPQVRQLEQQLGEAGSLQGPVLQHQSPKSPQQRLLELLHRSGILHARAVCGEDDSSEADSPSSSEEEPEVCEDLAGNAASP
Chain of Retinoic acid receptor alpha (Homo sapiens) (P10276 whole entry, looked up, the tested form may be a part): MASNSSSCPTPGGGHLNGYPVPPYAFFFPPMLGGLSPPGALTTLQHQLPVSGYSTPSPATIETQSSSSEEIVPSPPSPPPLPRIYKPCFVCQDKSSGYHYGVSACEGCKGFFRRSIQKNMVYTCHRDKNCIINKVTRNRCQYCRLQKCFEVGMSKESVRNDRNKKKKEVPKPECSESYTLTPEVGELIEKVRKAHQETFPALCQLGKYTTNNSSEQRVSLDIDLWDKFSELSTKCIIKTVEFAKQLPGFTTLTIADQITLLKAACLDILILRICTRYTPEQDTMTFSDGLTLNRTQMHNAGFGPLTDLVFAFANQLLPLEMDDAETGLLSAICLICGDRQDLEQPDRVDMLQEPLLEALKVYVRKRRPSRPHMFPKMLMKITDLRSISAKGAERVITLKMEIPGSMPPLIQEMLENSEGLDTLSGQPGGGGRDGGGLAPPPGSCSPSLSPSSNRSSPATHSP
Chain of human Peroxisome Proliferator-activated Receptor alpha (PPARa), PPARA (gene 5465) (Q07869 whole entry, looked up, the tested form may be a part): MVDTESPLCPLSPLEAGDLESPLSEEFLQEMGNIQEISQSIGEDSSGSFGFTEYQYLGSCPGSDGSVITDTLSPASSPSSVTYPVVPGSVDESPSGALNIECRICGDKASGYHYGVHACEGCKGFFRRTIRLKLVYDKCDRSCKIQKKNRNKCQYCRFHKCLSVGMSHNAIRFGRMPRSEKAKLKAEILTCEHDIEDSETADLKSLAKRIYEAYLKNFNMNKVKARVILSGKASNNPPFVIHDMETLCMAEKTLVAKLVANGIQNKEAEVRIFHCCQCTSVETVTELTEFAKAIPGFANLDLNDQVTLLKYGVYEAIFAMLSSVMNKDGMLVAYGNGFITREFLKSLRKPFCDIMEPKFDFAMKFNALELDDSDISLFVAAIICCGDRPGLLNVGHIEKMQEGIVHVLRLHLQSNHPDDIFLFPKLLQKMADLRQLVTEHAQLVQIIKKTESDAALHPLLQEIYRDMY
Chain of Nuclear receptor subfamily 1 group I member 2 (Homo sapiens) (O75469 whole entry, looked up, the tested form may be a part): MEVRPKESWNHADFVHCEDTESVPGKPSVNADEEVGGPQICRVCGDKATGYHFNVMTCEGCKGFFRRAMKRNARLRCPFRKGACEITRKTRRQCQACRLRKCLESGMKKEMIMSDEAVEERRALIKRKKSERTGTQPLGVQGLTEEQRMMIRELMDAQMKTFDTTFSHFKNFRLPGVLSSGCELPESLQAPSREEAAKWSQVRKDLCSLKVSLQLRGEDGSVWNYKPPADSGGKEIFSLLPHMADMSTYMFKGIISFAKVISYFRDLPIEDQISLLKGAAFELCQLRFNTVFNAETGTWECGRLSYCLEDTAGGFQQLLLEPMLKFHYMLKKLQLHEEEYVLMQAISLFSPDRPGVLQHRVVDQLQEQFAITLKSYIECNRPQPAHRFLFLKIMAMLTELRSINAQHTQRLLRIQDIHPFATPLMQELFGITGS
Chain of human Retinoid X Receptor beta (RXRb), RXRB (gene 6257) (P28702 whole entry, looked up, the tested form may be a part): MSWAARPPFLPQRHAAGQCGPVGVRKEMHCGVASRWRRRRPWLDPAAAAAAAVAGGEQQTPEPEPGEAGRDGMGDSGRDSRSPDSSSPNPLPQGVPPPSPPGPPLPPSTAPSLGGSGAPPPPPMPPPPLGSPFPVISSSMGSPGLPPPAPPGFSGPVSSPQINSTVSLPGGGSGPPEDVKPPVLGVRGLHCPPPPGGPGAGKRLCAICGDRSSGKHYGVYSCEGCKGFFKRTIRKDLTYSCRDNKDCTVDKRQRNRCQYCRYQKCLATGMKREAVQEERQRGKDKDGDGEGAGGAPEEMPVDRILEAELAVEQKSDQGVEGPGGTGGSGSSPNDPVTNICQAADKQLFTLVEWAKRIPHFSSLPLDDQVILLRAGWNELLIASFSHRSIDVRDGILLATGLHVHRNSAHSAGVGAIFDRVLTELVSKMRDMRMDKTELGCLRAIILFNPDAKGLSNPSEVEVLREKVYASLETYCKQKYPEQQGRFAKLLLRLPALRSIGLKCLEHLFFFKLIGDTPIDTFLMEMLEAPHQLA
Chain of E-selectin (Homo sapiens) (P16581 whole entry, looked up): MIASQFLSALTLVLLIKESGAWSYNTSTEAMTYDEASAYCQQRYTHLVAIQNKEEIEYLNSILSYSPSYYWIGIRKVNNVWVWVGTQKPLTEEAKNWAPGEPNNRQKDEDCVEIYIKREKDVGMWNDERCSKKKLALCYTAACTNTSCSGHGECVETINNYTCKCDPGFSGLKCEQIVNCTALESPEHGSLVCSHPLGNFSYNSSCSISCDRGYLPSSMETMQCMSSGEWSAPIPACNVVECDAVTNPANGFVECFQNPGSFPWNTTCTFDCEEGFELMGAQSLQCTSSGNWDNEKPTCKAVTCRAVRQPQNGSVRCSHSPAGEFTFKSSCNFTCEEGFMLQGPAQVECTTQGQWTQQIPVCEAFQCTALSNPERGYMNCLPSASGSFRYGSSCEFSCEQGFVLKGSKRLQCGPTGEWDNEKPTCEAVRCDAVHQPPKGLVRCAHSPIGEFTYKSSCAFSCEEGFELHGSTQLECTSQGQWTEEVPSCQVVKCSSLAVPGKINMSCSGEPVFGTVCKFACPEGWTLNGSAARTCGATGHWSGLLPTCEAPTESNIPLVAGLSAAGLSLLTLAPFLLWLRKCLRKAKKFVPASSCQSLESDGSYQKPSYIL
Chain of human RAR-related Orphan Receptor gamma (RORg), RORC (gene 6097) (P51449 whole entry, looked up, the tested form may be a part): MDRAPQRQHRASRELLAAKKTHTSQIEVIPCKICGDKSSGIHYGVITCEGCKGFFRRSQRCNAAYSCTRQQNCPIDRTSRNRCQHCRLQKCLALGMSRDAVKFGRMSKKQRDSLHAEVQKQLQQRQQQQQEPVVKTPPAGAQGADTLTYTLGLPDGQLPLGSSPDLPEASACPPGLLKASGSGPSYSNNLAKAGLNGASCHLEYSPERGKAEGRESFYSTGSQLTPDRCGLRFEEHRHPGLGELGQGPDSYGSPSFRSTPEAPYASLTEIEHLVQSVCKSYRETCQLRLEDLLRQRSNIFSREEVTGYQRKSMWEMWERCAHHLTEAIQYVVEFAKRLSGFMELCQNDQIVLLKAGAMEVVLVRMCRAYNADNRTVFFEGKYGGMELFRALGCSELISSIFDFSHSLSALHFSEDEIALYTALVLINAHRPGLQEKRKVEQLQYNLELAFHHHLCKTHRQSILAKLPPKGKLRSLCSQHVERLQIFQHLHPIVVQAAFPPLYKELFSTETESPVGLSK
Chain of Peroxisome proliferator-activated receptor gamma (Homo sapiens) (P37231 whole entry, looked up, the tested form may be a part): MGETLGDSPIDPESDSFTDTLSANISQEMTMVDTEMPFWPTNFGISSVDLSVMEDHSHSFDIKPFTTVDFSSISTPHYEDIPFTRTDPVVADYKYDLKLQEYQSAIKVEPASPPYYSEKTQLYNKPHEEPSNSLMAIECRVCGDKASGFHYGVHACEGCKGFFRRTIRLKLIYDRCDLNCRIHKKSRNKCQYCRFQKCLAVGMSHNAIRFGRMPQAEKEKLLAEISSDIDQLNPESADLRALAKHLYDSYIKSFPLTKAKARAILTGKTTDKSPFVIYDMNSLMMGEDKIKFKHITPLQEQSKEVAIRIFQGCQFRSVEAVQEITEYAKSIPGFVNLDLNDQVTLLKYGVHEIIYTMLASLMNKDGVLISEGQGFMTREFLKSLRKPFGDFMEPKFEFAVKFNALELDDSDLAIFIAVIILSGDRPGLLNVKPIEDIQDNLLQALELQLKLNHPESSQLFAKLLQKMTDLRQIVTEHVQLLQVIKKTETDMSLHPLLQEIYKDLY
Chain of human RAR-related Orphan Receptor beta (RORb), RORB (gene 6096) (Q92753 whole entry, looked up, the tested form may be a part): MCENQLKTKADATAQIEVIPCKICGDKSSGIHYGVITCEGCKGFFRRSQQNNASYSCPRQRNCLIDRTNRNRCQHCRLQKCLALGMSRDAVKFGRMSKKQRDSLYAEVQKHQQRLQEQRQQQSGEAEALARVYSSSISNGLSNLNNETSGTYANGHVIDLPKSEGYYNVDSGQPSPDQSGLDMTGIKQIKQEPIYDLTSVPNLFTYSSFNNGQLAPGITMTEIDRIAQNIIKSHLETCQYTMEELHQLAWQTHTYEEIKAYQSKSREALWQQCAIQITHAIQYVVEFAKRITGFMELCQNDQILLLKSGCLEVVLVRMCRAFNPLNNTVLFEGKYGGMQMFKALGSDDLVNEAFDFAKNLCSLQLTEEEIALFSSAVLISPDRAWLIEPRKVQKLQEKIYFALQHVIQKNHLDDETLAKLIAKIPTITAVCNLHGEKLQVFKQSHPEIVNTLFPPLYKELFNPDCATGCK
Chain of Retinoic acid receptor RXR-alpha (Homo sapiens) (P19793 whole entry, looked up, the tested form may be a part): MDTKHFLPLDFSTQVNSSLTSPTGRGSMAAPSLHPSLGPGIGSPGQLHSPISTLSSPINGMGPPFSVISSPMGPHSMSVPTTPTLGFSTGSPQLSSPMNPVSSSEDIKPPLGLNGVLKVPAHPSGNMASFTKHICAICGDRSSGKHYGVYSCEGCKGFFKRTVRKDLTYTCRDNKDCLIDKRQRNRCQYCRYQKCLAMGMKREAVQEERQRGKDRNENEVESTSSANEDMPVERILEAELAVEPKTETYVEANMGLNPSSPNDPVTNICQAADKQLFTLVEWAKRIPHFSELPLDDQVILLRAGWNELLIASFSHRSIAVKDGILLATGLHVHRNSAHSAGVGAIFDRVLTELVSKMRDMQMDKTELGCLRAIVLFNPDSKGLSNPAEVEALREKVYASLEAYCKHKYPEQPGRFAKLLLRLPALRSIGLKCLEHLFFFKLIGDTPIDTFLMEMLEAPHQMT

With `CC(C)C1(C)N=C(c2ncccc2C(=O)O)NC1=O` (stereo unspecified), the result in test [1], in [2], in [3], in test [4], in [5] and in test [6] was inactive. Moreover, the call in [7], in test [8], in [9], in test [10], in [11] and in test [12] was inactive. Also, the outcome in [13] and in test [14] was inactive.

As to `Cc1nc(N(C)C)nc(OC(=O)N(C)C)c1C`, the result in test [1], in test [2], in test [3], in [4], in [5] and in test [6] was inactive. Moreover, the compound was classed as inactive in test [7], in test [15], in test [16], in [8], in test [9] and in test [10]. Also, the compound was called inactive in test [17], in [11], in [13] and in test [14].

One may read the AC50 as the concentration giving half of the maximal activity seen. Take `CN=C=S`: the outcome in test [1], in test [2], in [3], in test [4], in [5] and in test [18] was inactive. For the same compound, the outcome in [6], in test [15], in test [9], in test [17], in test [13] and in test [14] was inactive. Further, the results for the AC50 in test [7] and in [11] were 50 µM (active) and 11.7 µM (active), respectively.

On to `N#Cc1c(Cl)cccc1Cl`, for which the outcome in test [1], in [2], in test [3], in test [4], in [5] and in test [6] was inactive. In addition, the compound was classed as inactive in test [7], in test [10], in [19], in test [17], in test [11] and in [12]. Further, the result in [13] and in [14] was inactive. For the same compound, the AC50 in test [15] is 72.3 µM (active).

For `Nc1cnn(-c2ccccc2)c(=O)c1Cl`, the result in test [1], in test [2], in test [3], in test [4], in test [5] and in test [6] was inactive. For the same compound, the compound was called inactive in [8], in test [10], in test [17], in test [11], in test [12] and in [13]. Moreover, the outcome in test [14] was inactive. Besides, in test [7], the concentration at half-maximal activity (AC50) was 22.4 µM (active).

With `COP(=S)(OC)Oc1ccc([N+](=O)[O-])c(C)c1`, the result in test [1], in test [2], in test [3], in test [4], in test [5] and in [15] was inactive. In addition, the outcome in [8], in test [19], in test [17], in test [11] and in [14] was inactive. Also, the AC50 was 25.6 µM (active) in [6], 32.6 µM (active) in test [7] and 30.8 µM (active) in [13].

On to `O=P(O)(O)CCCl`, for which the result in test [1], in [2], in [3], in [4], in test [5] and in [20] was inactive. Moreover, the compound was called inactive in test [18], in test [6], in test [7], in [15], in test [16] and in test [9]. Moreover, the result in [10], in test [19], in [11], in test [12], in test [13] and in [14] was inactive.

For the compound `O=C1C2CC=CCC2C(=O)N1SC(Cl)(Cl)Cl` (stereo unspecified), the AC50 is 26.6 µM (active) in test [1] and 32.4 µM (active) in test [6]. Moreover, the result in [2], in [3], in test [4], in test [5], in test [18] and in test [7] was inactive. Besides, the compound was called inactive in test [15], in test [8], in [10], in test [19], in [17] and in [11]. Moreover, the outcome in test [13] and in test [14] was inactive.
